Results taken from PubChem BioAssay (NCATS).
Records with an inconclusive call do not appear. Where a call stands in place of a potency, no number is given. Activity calls are given as the source filed them. Unless noted, calls follow the shape of the dose curve; as a rule, active = well fitted curve in the direction sought with a large enough effect; inconclusive = small, poorly fitted or top-dose-only effect, or another doubt; inactive = no such curve, though single readings can be large; an effect the other way counts as inactive or inconclusive.

Key:
[1] = molecular target: Cytochrome P450 1A2 (Homo sapiens) (UniProt P05177); test: p450-cyp1a2 (AID 410; calls by dose curve; also: potency is read from the fitted curve at half-maximal effect)
In short: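 Read-out is luminescence from luciferin produced by CYP1A2 demethylation of Luciferin-ME (100uM, at Km). Detection reagent stopped the 60 min NADPH-dependent reaction; signals were normalized to 57 uM furafylline.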

[2] = molecular target: Glucocorticoid receptor (Homo sapiens) (UniProt P04150); test: GR-EFC Redistribution (AID 451; calls by dose curve; also: potency is read from the fitted curve at half-maximal effect); conditions: CHO-K1 GR-EFC translocation, beta-gal luminescence, 2 h
In short: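 Translocation of GR-ED fusion to nuclear EA restores b-gal, read by luminescence after 1 h room-temperature detection. Engineered CHO-K1 biosensor cells, 1,000/well, exposed 2 h at 37 C to titrations up to 46 uM final.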

[3] = molecular target: Mitogen-activated protein kinase 10 (Mus musculus) (UniProt Q61831); test: JNK3 AlphaScreen Assay (AID 530; active = well fitted curve in either direction with a large enough effect, not every such curve was filed as active;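 also: kinase came from lysate of stimulated human HepG2 cells; signal reports phosphorylation of biotinylated GST-cJun 1-79 at Ser73 with 10 µM ATP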)
In short: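 Kinase buffer: 20 mM Tris-HCl pH 7.6, 10 mM MgCl2, 1 mM DTT, 0.1 mM Na3VO4, 0.01% Tween-20; ATP 10 uM. Substrate biotin-GST-cJun(1-79), enzyme from activated HepG2 lysates. Detection by Ser73 phospho-antibody AlphaScreen.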

[4] = molecular target: 3',5'-cyclic-AMP phosphodiesterase 4B (Homo sapiens) (UniProt Q07343); test: qHTS Assay for Inhibitors of PDE-IV (AID 607; active = well fitted activation curve with a large enough effect in the main read-out, with a control signal flat, not every such curve was filed as active)
In short: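 Cell-based read-out of cAMP via a modified cyclic nucleotide-gated channel and membrane potential dye (535/590 nm) in HEK293 cells expressing PDE4 endogenously. Compounds tested up to 22.9 uM final; 100 uM RO 20-1724 reference.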

[5] = qHTS Assay for Lipid Storage Modulators (AID 1519; calls by dose curve); conditions: Drosophila S3 cells, BODIPY lipid droplet/cell ratio, laser cytometry, cells loaded with oleic acid; for activity change, negative = inhibition: at 57.5 µM (top of the series)
In short: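 Cells seeded at 5,000 per well were treated with compounds over a concentration series and loaded with oleic acid (400 uM, as added). Lipid droplet fluorescence (488 nm excitation, 500-530 nm channel) was read by laser-scanning cytometry and normalized to 20 uM Triacsin C.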

[6] = molecular target: DNA dC->dU-editing enzyme APOBEC-3G (Homo sapiens) (UniProt Q9HC16); test: qHTS for inhibitors of Vif-A3G interactions: Validation (AID 588379)
In short: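 Yellow fluorescence (Ex 488, Em 500-530) of Vif-coexpressing HeLa A3G-eYFP cells, scanned by Acumen cytometer, reports blocked A3G degradation. Cells plated at 700/well overnight at 37 deg C before compound addition, then a further overnight compound incubation at 37 deg C.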

[7] = system: Zika virus NS2B-NS3 protease; test: Primary screen GU AMC qHTS for Zika virus inhibitors (AID 1347154); also: nearly all actives have a fitted effect of over 70% in size
In short: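 Fluorogenic AMC-substrate cleavage by noncovalent NS2B-NS3 protease complex (25 nM, pH 8.0 Tris buffer with Tween 20) followed for 15 minutes at room temperature (~20% conversion). Percent inhibition from ex340/em450 signal change, fitted by 4-parameter Hill equation.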

[8] = molecular target: Cytochrome P450 3A4 (Homo sapiens) (UniProt P08684); test: qHTS Assay for Inhibitors and Substrates of Cytochrome P450 3A4 (AID 884); also: potency is read from the fitted curve at half-maximal effect; nearly all actives have a fitted effect of over 50% in size
In short: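 Luminescent readout of luciferin produced by CYP3A4 (20 nM) dealkylation of Luciferin-PPXE, 25 uM (its KM). NADPH-driven reaction ran 60 min at RT after 10 min compound preincubation; data scaled to 57 uM ketoconazole as 100% inhibition.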

[9] = molecular target: Cytochrome P450 3A4 (Homo sapiens) (UniProt P08684); test: qHTS Assay for Activators of Cytochrome P450 3A4 (AID 885); also: nearly all actives have a fitted effect of over 65% in size
In short: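 Luminescent readout of luciferin formed from 25 uM Luciferin-PPXE (KM level) by 20 nM CYP3A4 in 200 mM KPO4, with 60 min NADPH-driven reaction at room temperature after 10 min compound exposure. Ketoconazole (57 uM) defined 100% inhibition.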

[10] = Primary qHTS for small molecule stabilizers of the endoplasmic reticulum resident proteome: Secreted ER Calcium Modulated Protein (SERCaMP) assay (AID 1508630)
In short: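 The SH-SY5Y reporter protocol was run at 3 concentrations up to 38.3 uM (primary) or 11 concentrations (follow-up): 16 h compound, 100 nM thapsigargin for 4 h, then extracellular luciferase luminescence.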

[11] = AP1 Signaling Pathway (AID 357; active = well fitted curve in either direction with a large enough effect, not every such curve was filed as active;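 also: ME-180 reporter cells stimulated with EGF at its EC50 level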); conditions: ME-180 AP-1-bla reporter, EGF-induced, beta-lactamase ratio, 5 h; at 38 µM (top of the series)
In short: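 Beta-lactamase reporter under AP-1 response element, ME-180 background. Stimulus: EC50 EGF. Compound exposure 5 h, 37 °C. Detection: CCF4, 2.5 h RT, 460/530 nm. Values: AC50 from titration.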

[12] = Stat Signaling Pathway (AID 446; active = well fitted curve in either direction with a large enough effect, not every such curve was filed as active;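 also: ME-180 cervical cancer cells given 40 pM IL-6 alongside compound; SIE-controlled beta-lactamase reporter measured as 460/530 nm FRET emission ratio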); conditions: ME-180 (cervical carcinoma) SIE beta-lactamase reporter, IL-6 stimulated, 5 h; at 38 µM (top of the series)
In short: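 FRET read-out (405 nm excitation, 460/530 nm emission) of a beta-lactamase reporter under a STAT-inducible element in ME-180 cervical carcinoma cells. Cells with compound receive 40 pM IL-6 for 5 h. Values are normalised to AC90 stimulation and AC90 JAK-inhibitor controls.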

[13] = molecular target: Glucocorticoid receptor (Homo sapiens) (UniProt P04150); test: GR-GFP Redistribution (AID 450;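 active = compounds whose dose series gives a full or clear partial fitted curve of increased nuclear translocation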; also: potency is read from the fitted curve at half-maximal effect); conditions: U2OS GR-GFP nuclear translocation, laser cytometry, 2 h
[14] = molecular target: Guanine nucleotide-binding protein G(i) subunit alpha-1 (Homo sapiens) (UniProt P63096); test: qHTS Assay for Inhibitors of RGS12 GoLoco Motif Activity (Green Fluorophore) (AID 879);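 also: negative values mean loss of peptide binding seen as reduced polarization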
In short: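 A drop in FITC polarization marked displacement of the FITC-tagged RGS12 GoLoco peptide (10 nM) from Gαi1 (50 nM). Compounds were incubated 10 min at room temperature in Tris pH 7.5 buffer containing 150 mM NaCl, 0.1 mM GDP and 0.05% NP40; unlabeled peptide titration served as control.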

[15] = molecular target: Cytochrome P450 2C9 (Homo sapiens) (UniProt P11712); test: qHTS Assay for Inhibitors and Substrates of Cytochrome P450 2C9 (AID 883); also: nearly all actives have a fitted effect of over 60% in size
In short: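 Turnover of Luciferin-H (100uM, KM) by 10nM human CYP2C9 was measured over 60 min at 37C with NADPH regeneration; inhibitors and some substrates reduce luminescence. Data normalized to sulphaphenazole 57uM.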

[16] = molecular target: Cytochrome P450 2D6 (Homo sapiens) (UniProt P10635); test: qHTS Assay for Inhibitors and Substrates of Cytochrome P450 2D6 (AID 891); also: potency is read from the fitted curve at half-maximal effect; nearly all actives have a fitted effect of over 60% in size
In short: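 Luminescent read-out of luciferin formed by 5 nM human CYP2D6 demethylating 30 uM Luciferin-ME EGE (Km level) over 60 min at room temperature after NADPH regeneration addition. Data normalized to full inhibition by 1.43 uM quinidine.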

[17] = molecular target: Muscarinic acetylcholine receptor M1 (Rattus norvegicus) (UniProt P08482); test: qHTS Assay for Antagonists of Acetylcholine Muscarinic M1 Receptor: Measurement of IP-One Response (AID 944); also: nearly all actives have a fitted effect of over 75% in size
In short: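 Antagonism was measured as loss of carbachol-driven (EC80) IP1 accumulation in CHO cells carrying rat M1, using a homogeneous IP-One TR-FRET kit read at 620 and 665 nm.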

[18] = molecular target: Pyruvate kinase (Leishmania mexicana) (UniProt Q27686); test: qHTS Validation Assay for Inhibitors of Leishmania Mexicana Pyruvate Kinase (AID 945)
In short: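 Purified LmPYK (E451W mutant, 0.2 nM) was incubated 1 h at room temperature with 0.5 mM PEP and 0.1 mM ADP in 50 mM imidazole pH 7.2, 50 mM KCl, 7 mM MgCl2; ATP formed was read by PKLight luminescence, normalized to DMSO wells.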

[19] = molecular target: Alpha-galactosidase A (Homo sapiens) (UniProt P06280); test: Counterscreen for Glucocerebrosidase Inhibitors: qHTS Assay for Human alpha-Galactosidase at pH 4.5 (AID 992)
In short: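 Fluorogenic 1536-well qHTS at pH 4.5 (citrate, Tween-20): 2 nM enzyme, 80 uM 4-MU-alpha-galactoside, 20 min room temperature, NaOH/glycine stop. Titration 0.7 nM to 77 uM, data normalized to no-enzyme and full-activity controls, Hill-fitted AC50.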

[20] = molecular target: alpha-glucosidase (Oryza sativa, rice) (UniProt Q653V4); test: Counterscreen for Glucocerebrosidase Inhibitors: qHTS Assay for Rice alpha-Glucosidase at pH 5.0 (AID 997)
In short: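 Endpoint fluorogenic assay at pH 5.0: compounds (0.7 nM to 77 uM) titrated against 4 nM rice enzyme and 400 uM 4-MU-alpha-glucoside for 20 min at room temperature; NaOH/glycine stop, read ex 365/em 440 nm, Hill-fitted AC50.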

[21] = molecular target: Cytochrome P450 2C19 (Homo sapiens) (UniProt P33261); test: qHTS Assay for Inhibitors and Substrates of Cytochrome P450 2C19 (AID 899); also: potency is read from the fitted curve at half-maximal effect; nearly all actives have a fitted effect of over 60% in size
In short: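 Reactions contain 5nM enzyme, 10uM Luciferin-H EGE (KM) and 50mM KPO4; compound preincubates 10 min at 37C, NADPH regeneration starts turnover for 60 min. Luminescence after detection reagent gives activity.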

[22] = molecular target: Ubiquitin carboxyl-terminal hydrolase 1 (Homo sapiens) (UniProt O94782); test: Inhibitors of USP1/UAF1: Pilot qHTS (AID 504865);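 also: rhodamine fluorescence freed from ubiquitin-rhodamine substrate followed over time; top concentration of the series differs between compounds; nearly all actives have a fitted effect of over 35% in size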
In short: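 Enzyme-free wells gave the negative control, while test wells held 1nM USP1/UAF1 preincubated with compound for 15 min at room temperature. Ub-Rho at 150nM final started the reaction, and fluorescence at 480/540 nm was recorded kinetically.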

[23] = measured here: cell count channel max response
[24] = measured here: lipid channel max response

Sequence of Cytochrome P450 1A2 (Homo sapiens) (P05177 whole entry, looked up): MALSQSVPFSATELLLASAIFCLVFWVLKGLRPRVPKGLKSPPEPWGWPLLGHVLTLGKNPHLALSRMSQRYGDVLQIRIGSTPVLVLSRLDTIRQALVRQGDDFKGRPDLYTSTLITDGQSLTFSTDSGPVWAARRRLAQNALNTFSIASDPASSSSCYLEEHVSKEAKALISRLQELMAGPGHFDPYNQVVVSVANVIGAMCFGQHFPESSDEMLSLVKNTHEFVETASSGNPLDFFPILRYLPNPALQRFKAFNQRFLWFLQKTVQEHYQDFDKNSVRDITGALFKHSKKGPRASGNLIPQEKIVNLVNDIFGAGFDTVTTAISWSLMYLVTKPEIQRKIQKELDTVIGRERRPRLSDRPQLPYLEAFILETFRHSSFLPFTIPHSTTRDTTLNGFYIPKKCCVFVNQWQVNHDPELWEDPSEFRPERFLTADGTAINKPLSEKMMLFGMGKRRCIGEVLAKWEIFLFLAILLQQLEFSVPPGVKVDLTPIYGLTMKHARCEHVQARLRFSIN
Sequence of Cytochrome P450 3A4 (Homo sapiens) (P08684 whole entry, looked up): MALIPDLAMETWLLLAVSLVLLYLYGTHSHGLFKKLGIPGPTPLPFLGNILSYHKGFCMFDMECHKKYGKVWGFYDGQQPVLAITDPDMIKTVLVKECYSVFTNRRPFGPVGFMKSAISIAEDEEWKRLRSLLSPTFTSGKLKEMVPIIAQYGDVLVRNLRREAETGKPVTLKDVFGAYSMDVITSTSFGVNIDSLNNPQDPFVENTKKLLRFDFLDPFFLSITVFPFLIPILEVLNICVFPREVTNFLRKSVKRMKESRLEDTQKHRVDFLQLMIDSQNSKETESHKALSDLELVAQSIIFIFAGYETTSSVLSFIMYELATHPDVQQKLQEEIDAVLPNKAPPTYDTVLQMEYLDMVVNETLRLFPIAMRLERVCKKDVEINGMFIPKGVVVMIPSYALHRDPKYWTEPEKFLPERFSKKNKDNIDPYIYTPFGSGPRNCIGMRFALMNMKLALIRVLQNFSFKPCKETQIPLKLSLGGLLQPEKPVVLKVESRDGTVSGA
Sequence of Glucocorticoid receptor (Homo sapiens) (P04150 whole entry, looked up, the tested form may be a part): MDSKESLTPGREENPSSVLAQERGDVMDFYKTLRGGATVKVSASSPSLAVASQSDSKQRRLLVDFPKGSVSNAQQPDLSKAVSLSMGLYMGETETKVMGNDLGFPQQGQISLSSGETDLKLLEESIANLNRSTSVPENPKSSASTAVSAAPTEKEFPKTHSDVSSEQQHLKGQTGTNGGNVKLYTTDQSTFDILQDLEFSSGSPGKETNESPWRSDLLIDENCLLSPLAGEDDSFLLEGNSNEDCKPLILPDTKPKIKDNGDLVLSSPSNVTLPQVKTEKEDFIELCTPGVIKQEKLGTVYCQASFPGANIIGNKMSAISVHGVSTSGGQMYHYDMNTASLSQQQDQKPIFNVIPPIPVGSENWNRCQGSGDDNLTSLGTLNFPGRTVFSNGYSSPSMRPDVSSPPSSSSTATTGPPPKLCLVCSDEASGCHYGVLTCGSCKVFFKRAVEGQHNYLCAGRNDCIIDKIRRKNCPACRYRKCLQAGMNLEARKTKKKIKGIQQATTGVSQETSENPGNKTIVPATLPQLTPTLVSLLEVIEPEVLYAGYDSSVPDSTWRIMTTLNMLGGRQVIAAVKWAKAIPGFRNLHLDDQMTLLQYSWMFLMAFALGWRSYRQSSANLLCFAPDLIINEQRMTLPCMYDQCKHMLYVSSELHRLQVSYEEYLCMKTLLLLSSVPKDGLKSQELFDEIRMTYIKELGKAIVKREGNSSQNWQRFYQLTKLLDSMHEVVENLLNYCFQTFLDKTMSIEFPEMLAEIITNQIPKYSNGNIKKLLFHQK
Sequence of DNA dC->dU-editing enzyme APOBEC-3G (Homo sapiens) (Q9HC16 whole entry, looked up): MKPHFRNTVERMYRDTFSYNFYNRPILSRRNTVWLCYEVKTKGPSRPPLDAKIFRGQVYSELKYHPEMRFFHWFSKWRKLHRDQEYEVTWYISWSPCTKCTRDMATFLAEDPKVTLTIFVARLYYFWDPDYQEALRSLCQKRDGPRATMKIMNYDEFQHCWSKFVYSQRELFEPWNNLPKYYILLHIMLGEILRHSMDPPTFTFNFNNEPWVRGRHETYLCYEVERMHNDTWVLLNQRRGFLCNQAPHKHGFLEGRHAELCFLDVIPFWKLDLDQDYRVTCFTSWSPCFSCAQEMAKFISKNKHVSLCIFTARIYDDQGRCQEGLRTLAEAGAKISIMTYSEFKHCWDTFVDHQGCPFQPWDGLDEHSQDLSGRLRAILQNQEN
Sequence of Cytochrome P450 2D6 (Homo sapiens) (P10635 whole entry, looked up): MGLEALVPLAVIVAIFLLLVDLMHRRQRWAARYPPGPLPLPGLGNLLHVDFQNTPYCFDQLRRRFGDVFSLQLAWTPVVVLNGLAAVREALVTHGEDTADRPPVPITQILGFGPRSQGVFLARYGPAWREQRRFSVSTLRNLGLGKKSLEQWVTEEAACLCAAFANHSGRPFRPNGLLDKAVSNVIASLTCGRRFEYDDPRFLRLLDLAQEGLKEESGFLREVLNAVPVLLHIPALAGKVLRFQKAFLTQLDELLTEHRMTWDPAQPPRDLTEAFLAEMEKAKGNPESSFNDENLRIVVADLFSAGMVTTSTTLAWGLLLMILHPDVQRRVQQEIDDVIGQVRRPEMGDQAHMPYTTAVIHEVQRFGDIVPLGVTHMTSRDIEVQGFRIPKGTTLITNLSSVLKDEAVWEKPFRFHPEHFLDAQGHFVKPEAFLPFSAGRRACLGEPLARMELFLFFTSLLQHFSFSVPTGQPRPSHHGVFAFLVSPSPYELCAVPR
Sequence of Cytochrome P450 2C9 (Homo sapiens) (P11712 whole entry, looked up): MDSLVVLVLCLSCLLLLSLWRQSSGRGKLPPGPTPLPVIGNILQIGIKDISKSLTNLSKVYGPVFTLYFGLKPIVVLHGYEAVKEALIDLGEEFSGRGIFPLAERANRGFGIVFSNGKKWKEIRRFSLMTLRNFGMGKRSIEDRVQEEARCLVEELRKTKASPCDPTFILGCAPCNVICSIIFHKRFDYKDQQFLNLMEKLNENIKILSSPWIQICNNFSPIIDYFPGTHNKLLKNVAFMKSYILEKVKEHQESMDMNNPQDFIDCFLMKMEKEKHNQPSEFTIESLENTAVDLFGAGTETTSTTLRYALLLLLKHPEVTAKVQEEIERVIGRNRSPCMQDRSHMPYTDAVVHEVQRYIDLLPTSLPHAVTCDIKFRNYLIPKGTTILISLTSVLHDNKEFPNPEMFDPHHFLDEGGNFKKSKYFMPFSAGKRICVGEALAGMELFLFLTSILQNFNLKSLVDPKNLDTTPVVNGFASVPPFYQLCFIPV
Sequence of 3',5'-cyclic-AMP phosphodiesterase 4B (Homo sapiens) (Q07343 whole entry, looked up): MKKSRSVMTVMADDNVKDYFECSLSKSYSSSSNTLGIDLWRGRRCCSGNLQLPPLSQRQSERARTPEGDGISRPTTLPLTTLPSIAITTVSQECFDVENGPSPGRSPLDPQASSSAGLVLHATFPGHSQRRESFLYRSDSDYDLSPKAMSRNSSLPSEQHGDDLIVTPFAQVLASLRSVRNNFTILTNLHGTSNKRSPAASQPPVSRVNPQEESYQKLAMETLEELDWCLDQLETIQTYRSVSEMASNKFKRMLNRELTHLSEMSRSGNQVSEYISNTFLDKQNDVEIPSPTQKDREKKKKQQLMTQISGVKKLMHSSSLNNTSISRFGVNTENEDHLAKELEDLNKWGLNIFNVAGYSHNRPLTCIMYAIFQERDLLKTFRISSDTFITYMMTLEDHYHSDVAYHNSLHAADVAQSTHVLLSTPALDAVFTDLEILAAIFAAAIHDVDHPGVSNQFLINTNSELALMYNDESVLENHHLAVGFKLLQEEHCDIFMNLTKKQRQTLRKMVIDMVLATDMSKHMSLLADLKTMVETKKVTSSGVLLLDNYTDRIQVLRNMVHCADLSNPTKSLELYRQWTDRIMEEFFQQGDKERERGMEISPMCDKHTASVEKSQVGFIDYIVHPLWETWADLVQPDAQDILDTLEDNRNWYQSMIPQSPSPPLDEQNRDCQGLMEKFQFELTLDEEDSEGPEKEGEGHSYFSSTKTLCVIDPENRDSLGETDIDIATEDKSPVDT
Sequence of Ubiquitin carboxyl-terminal hydrolase 1 (Homo sapiens) (O94782 whole entry, looked up): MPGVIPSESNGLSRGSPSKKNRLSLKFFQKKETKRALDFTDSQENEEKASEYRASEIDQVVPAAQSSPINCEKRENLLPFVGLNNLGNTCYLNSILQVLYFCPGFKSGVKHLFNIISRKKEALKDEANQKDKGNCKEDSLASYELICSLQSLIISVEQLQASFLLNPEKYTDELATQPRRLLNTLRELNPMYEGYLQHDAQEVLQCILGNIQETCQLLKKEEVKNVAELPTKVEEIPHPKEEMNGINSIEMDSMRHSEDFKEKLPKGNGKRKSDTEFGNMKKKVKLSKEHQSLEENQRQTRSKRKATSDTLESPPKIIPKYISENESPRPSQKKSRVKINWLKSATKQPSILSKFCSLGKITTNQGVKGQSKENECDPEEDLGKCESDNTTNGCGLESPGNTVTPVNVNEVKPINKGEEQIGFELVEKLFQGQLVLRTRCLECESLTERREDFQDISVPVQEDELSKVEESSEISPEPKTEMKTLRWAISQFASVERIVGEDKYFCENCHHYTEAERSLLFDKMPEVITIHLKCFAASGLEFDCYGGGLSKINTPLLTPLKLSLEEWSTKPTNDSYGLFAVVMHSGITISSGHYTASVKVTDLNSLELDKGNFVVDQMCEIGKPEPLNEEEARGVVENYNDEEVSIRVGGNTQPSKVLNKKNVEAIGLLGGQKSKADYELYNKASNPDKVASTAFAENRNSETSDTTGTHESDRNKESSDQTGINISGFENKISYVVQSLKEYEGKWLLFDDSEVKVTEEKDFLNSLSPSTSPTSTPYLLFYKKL

CCCCCCCCCCCCCCCC(=O)C(F)(F)F
Potency [1]: 31.6 µM (active)
Potency [2]: > 46 µM (inactive)
Potency [3]: inactive
Potency [4]: inactive
activity change, negative = inhibition [5]: 2.39% (inactive)
max response [5, 23]: -9.26%
max response [5, 24]: -5.47%
Potency [6]: inactive
Potency [7]: inactive

O=C1C=CC(=O)C2=C1C1c3ccccc3C2c2ccccc21
Potency [8]: 39.8 µM (active)
Potency [9]: inactive
Potency [7]: inactive
Potency [10]: inactive

CO[C@]1(C2=NCCN2)COc2ccccc2O1
activity change, negative = inhibition [11]: -14% (inactive)
Potency [1]: inactive
activity, negative = inhibition [12]: 13.6% (inactive)
Potency [13]: > 46 µM (inactive)
Potency [2]: > 46 µM (inactive)
Potency [3]: inactive
Potency [4]: inactive
outcome [14]: inactive
Potency [15]: inactive
Potency [16]: 0.794 µM (active)
Potency [17]: inactive
Potency [18]: inactive
outcome [19]: inactive
outcome [20]: inactive
activity change, negative = inhibition [5]: 1.12% (inactive)
max response [5, 23]: 8.44%
max response [5, 24]: 10.7%
Potency [6]: inactive
Potency [7]: inactive

CCCN(CCC)C[C@@H]1CCCCN1CCNC(=O)N1c2ccccc2C(=O)Nc2cccnc21
Potency [1]: 25.1 µM (active)
Potency [13]: > 46 µM (inactive)
Potency [2]: > 46 µM (inactive)
Potency [3]: inactive
Potency [15]: inactive
Potency [9]: inactive
Potency [16]: 2.51 µM (active)
Potency [21]: 7.94 µM (active)
activity change, negative = inhibition [5]: -0.0589% (inactive)
max response [5, 23]: -8.98%
max response [5, 24]: -7.53%
Potency [22]: inactive
Potency [6]: inactive
Potency [7]: inactive
